Data: PubChem BioAssay (NCATS)
Records with an inconclusive call do not appear. Active and inactive are the calls of the source. Unless noted, calls follow the shape of the dose curve; as a rule, active = well fitted curve in the direction sought with a large enough effect; inconclusive = small, poorly fitted or top-dose-only effect, or another doubt; inactive = no such curve, though single readings can be large; an effect the other way counts as inactive or inconclusive.

Key:
[1] = target: Nuclear receptor subfamily 1 group I member 3 (Homo sapiens) (UniProt Q14994); test: Primary qHTS for antagonist of constitutive androstane receptor (CAR) against the NCATS DSHEA and TCM libraries (AID 1794836);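 also: HepG2 cells stably expressing hCAR with CYP2B6 luciferase reporter stimulated by CITCO; series mostly up to about 40 µM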
In short: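 Antagonist mode: CAR reporter luminescence (ONE-Glo) in HepG2-CYP2B6-hCAR cells stimulated with 48 uM CITCO (final) over 24 h at 37 C, compounds titrated; viability read first by CellTiter-Fluor fluorescence.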

[2] = KB-8-5-11 P-gp reporter qHTS against the NCATS DSHEA and TCM libraries (AID 1919977); also: 0% is about no effect
In short: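 KB-8-5-11, 500 cells/well, DMEM/10% FBS without colchicine; 4 h attach; cpd titrations, 72 h, 37C/5% CO2; CellTiter-Glo, 30 min RT, luminescence.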

[3] = Viability counterscreen for antagonist of constitutive androstane receptor (CAR) against the NCATS DSHEA and TCM libraries (AID 1794837);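 also: compound exposure lasted 24 h before viability reading; 0% is about no effect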
In short: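 Cells: HepG2 line carrying CYP2B6 reporter and hCAR, seeded and attached 5 h. Then pin-transferred test substances plus agonist CITCO at 48 uM final; 24 h incubation; fluorogenic viability reagent, 1 h.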

[4] = Viability counterscreen for agonist of constitutive androstane receptor (CAR) against the NCATS DSHEA and TCM libraries (AID 1794838);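 also: HepG2 cells with CYP2B6 reporter and hCAR plus 0.75 µM PK11195 antagonist; 0% is about no effect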
In short: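 Cell health was measured as CellTiter-Fluor signal in HepG2-CYP2B6-hCAR cells treated for 24 h with substances alongside the hCAR antagonist PK11195 (0.75 uM final).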

[5] = target: Nuclear receptor subfamily 1 group I member 3 (Homo sapiens) (UniProt Q14994); test: Primary qHTS for agonist of constitutive androstane receptor (CAR) against the NCATS DSHEA and TCM libraries (AID 1794839); settings: Potency: CAR antagonist co-added at 0.75 µM unless noted;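 also: HepG2 cells expressing human CAR with a CYP2B6 reporter plus PK11195 antagonist; 0% is about no effect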
In short: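 qHTS, agonist mode: HepG2-CYP2B6-hCAR, 2,500 cells/well, 5 h attach; cpds + PK11195 0.75 µM final; 24 h, 37 °C, 5% CO2. Readouts: CellTiter-Fluor (405/540 nm), then ONE-Glo luminescence.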

[6] = HepG2 viability counterscreen (readout 2: ATP content) against the NCATS DSHEA and TCM libraries (AID 1794840); also: 0% is about no effect
In short: (§1)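 Same wells read twice: first fluorescence from cleaved GF-AFC substrate (25 uM final, 30 min, 37C) for live-cell protease, then CellTiter-Glo luminescence after 30 min at room temperature for ATP. HepG2 cells were exposed ~24 h to substances.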

[7] = HepG2 viability counterscreen (readout 1: protease activity) against the NCATS DSHEA and TCM libraries (AID 1794841);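 also: cells exposed to compounds for about 24 h before the protease read; 0% is about no effect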
In short: as §1

[8] = target: Cytochrome P450 2D6 (Homo sapiens) (UniProt P10635); test: qHTS for inhibitors of CYP2D6 against the NCATS DSHEA and TCM libraries (AID 1919972); also: % is scaled to controls: 0 for no effect and ±100 for the full control effect
In short: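 qHTS, concentration–response format with most substances from 19.5 nM. CYP2D6 + pro-luciferin substrate, 15 min with compound, then 1x NADPH regen, 30–45 min RT dark. Glo detection 30 min, luminescence. Quinidine control.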

[9] = target: Cytochrome P450 2C19 (Homo sapiens) (UniProt P33261); test: qHTS for inhibitors of CYP2C19 against the NCATS DSHEA and TCM libraries (AID 1919974);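 also: luminescence from luciferin released by CYP2C19 oxidation of a pro-luciferin substrate; potency is read from the fitted curve at half-maximal effect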
In short: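 Isoform-specific enzyme and substrate levels; enzyme-free wells as background. Reaction: 1x NADPH regenerating system, 30-45 min, room temperature, shielded from light; luminescent detection reagent added, 30 min.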

[10] = KB-3-1 P-gp reporter qHTS against the NCATS DSHEA and TCM libraries (AID 1919975); also: 0% is about no effect
In short: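 KB-3-1 parental line, 1536-well qHTS: cells seeded, ~4 h attachment, pintool compound addition, ~72 h at 37C, then CellTiter-Glo, 30 min RT, luminescence. Concentration-response format.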

[11] = target: Cytochrome P450 1A2 (Homo sapiens) (UniProt P05177); test: qHTS for inhibitors of CYPIA2 against the NCATS DSHEA and TCM libraries (AID 1919976);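 also: light from luciferin formed by CYP1A2 from a pro-luciferin substrate; series mostly up to about 37 µM; % is scaled to controls: 0 for no effect and ±100 for the full control effect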
In short: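 Furafylline served as the plate control. Compounds met CYP1A2 and pro-luciferin substrate 15 min before NADPH regeneration solution (1x) was added; after 30-45 min at RT, P450-Glo reagent was added for 30 min and luminescence was measured.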

[12] = qHTS Counterscreen for compound interference against the NCATS DSHEA and TCM libraries (AID 1919978); settings: firefly luciferase detection reagent interference, luminescence;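 also: compounds preincubated with 1 µM D-luciferin or buffer before detection reagent; % of control where 0% means no effect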
In short: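 Compounds, titrated from 19.5 nM to 39.8 uM final, were pinned onto 1 uM D-luciferin or plain 100 mM potassium phosphate. After 15 min at room temperature, luciferin detection reagent was added for 30 min before the luminescence read.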

[13] = Dual reporter qHTS for agonist of Pregnane X Receptor (hPXR) against the NCATS DSHEA and TCM libraries: Fluorescence readout (AID 1920058); also: 0% is about no effect
In short: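 In this qHTS counter-read, reporter-bearing HepG2 cells in charcoal-stripped serum received substances for approximately 24 h before viability was assessed fluorometrically with CellTiter-Fluor.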

[14] = target: Nuclear receptor subfamily 1 group I member 2 (Homo sapiens) (UniProt O75469); test: Dual reporter qHTS for antagonist of Pregnane X Receptor (hPXR) against the NCATS DSHEA and TCM libraries: Luminescence Readout (AID 1920060);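 also: HepG2 cells carrying hPXR luciferase reporter stimulated with rifampicin at 2 µM; 0% is about no effect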
In short: (§2)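 In antagonist mode, 2 uM rifampicin was added to hPXR-Luc HepG2 cells alongside test substances, incubated 24 h at 37 C; luminescence gave reporter activity, and CellTiter-Fluor fluorescence (405/540 nm) gave viability.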

[15] = Dual reporter qHTS for antagonist of Pregnane X Receptor (hPXR) against the NCATS DSHEA and TCM libraries: Fluorescence Readout (AID 1920061); also: 0% is about no effect
In short: as §2

[16] = qHTS for differential inhibitors of proliferation of Plasmodium falciparum line 3D7 (AID 1876); also: potency is read from the fitted curve at half-maximal effect
[17] = Validation screen for inhibitors of Lassa infection (AID 463096; calls by dose curve; also: % is scaled to controls: 0 for no effect and ±100 for the full control effect)
[18] = Quantitative high throughput screen for delayed death inhibitors of the malarial parasite plastid, 96 hour incubation (AID 488745); also: potency is read from the fitted curve at half-maximal effect; nearly all actives have a fitted effect of over 70% in size
In short: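 Two-generation (96 h) exposure of luciferase-reporter P. falciparum in erythrocytes, 2% hematocrit, 0.1% parasitemia final, 37 C, 5% CO2, RPMI 1640 with 0.5% Albumax. Growth inhibition scored by reduced luminescence.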

[19] = target: Glutathione peroxidase 1 (Homo sapiens) (UniProt P07203); test: Primary qHTS Assay for Inhibitors of Recombinant Selenoprotein Glutathione Peroxidase 1 (GPX1) (AID 1845191); also: % is scaled to controls: 0 for no effect and ±100 for the full control effect; nearly all actives have a fitted effect of over 65% in size
In short: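 NADPH consumption tracked by fluorescence at 340/450 nm between t=0 and t=15 min, room temperature. Final mix: 10 nM GPX1, 100 nM glutathione reductase, 1 mM GSH, 0.5 mM NADPH, 0.5 mM cumene hydroperoxide, 0.01% BSA; 30 min compound–enzyme preincubation.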

Chain of Nuclear receptor subfamily 1 group I member 3 (Homo sapiens) (Q14994 whole entry, looked up): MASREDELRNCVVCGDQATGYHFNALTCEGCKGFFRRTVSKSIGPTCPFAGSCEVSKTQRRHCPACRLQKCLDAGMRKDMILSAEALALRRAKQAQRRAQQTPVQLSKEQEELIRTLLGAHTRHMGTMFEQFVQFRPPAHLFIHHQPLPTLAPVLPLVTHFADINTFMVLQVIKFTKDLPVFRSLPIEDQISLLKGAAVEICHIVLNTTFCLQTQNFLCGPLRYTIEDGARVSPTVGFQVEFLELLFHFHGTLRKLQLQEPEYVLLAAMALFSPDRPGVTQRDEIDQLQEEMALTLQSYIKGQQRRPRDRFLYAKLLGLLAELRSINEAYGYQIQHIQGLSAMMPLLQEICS
Chain of Glutathione peroxidase 1 (Homo sapiens) (P07203 whole entry, looked up): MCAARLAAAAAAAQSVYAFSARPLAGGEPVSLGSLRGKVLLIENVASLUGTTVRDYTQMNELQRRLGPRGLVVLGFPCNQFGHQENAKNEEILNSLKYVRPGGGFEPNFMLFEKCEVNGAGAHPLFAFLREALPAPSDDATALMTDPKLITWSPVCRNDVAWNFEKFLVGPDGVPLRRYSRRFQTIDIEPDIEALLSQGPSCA
Chain of Cytochrome P450 2D6 (Homo sapiens) (P10635 whole entry, looked up): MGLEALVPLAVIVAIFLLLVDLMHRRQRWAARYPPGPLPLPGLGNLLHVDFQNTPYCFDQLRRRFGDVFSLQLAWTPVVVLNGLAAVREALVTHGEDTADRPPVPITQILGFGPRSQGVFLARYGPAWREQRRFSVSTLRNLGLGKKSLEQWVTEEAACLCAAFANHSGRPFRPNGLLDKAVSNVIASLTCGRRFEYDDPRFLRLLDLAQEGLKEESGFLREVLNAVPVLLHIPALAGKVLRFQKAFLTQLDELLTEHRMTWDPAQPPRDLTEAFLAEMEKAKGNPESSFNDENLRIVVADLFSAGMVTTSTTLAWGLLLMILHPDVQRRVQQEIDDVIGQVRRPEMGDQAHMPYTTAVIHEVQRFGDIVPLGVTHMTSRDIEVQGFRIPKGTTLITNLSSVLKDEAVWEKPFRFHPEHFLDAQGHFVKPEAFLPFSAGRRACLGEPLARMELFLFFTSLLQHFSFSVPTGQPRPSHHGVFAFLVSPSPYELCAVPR
Chain of Cytochrome P450 2C19 (Homo sapiens) (P33261 whole entry, looked up, canonical isoform): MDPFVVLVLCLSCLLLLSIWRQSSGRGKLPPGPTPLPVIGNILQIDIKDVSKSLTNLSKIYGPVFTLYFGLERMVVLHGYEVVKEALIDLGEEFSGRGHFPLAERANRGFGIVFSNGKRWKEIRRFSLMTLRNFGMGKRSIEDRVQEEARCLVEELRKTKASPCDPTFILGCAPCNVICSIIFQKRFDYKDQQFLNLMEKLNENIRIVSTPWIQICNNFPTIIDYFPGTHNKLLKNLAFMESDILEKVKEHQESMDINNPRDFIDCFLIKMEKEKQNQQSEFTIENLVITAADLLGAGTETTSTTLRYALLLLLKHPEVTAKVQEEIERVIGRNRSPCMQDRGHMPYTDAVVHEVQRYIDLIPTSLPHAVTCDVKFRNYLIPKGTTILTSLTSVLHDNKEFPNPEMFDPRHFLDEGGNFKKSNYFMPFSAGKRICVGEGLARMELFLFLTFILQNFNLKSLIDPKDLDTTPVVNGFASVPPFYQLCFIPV
Chain of Nuclear receptor subfamily 1 group I member 2 (Homo sapiens) (O75469 whole entry, looked up): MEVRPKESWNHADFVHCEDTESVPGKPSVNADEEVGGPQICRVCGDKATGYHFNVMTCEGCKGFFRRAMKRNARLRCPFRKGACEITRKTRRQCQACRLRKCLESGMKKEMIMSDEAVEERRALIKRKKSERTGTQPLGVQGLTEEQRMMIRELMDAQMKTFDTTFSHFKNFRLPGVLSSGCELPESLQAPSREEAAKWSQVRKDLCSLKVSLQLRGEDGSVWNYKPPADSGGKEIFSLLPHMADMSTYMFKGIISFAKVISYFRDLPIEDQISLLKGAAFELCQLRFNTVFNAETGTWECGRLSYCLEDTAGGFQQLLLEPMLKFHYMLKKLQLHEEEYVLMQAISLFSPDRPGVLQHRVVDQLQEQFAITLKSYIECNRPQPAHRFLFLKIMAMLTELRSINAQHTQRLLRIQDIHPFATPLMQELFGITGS
Chain of Cytochrome P450 1A2 (Homo sapiens) (P05177 whole entry, looked up): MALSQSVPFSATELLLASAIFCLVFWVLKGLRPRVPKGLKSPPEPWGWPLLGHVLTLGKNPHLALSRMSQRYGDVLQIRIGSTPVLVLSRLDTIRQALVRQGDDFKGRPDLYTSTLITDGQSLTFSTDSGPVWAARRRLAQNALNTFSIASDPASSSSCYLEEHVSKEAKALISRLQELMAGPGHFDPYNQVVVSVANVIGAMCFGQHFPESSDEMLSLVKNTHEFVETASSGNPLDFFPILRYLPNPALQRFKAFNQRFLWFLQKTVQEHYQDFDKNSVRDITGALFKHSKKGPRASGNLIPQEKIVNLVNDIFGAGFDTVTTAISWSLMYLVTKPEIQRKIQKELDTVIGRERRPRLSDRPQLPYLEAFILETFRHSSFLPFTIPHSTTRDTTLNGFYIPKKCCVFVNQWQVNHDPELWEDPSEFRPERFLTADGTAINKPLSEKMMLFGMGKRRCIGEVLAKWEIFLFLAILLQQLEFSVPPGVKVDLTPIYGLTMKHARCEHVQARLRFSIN

CC12CC3(O)OC(O1)C1(COC(=O)c4ccc(O)cc4)C3CC21OC1OC(CO)C(O)C(O)C1O (configuration not stated)
inactive: Potency [1] | Potency [2]

O=C(/C=C/c1ccc(O)c(O)c1)O[C@@H]1CC(C(=O)O)=C[C@@H](O)[C@H]1O
inactive: Potency [1] | Potency [2]

CC[C@@H]1CN2CC[C@]3(C(=O)Nc4ccccc43)[C@@H]2C[C@@H]1/C(=C\OC)C(=O)OC
active: Potency [9] 11.2 µM
inactive: outcome [3] | outcome [4] | Potency [5] | outcome [6] | outcome [7] | Potency [8] | outcome [10] | Potency [11] | Potency [2] | max response [12] -3.13% | outcome [13] | outcome [14] | outcome [15]

CC(=O)O[C@H]1C[C@@H]2CCC3C(CC[C@@]4(C)[C@H]3C[C@H]([N+]3(C)CCCCC3)[C@@H]4OC(C)=O)[C@@]2(C)C[C@@H]1[N+]1(C)CCCCC1 (some centres not stated)
active: Potency [16] 11.2 µM | Potency [18] 13.1 µM
inactive: Potency [17]

CCCCOC(=O)c1ccnc2cc(C(OCCN3CCCCC3)c3ccccc3C)sc12 (configuration not stated)
inactive: Potency [19]
